Here are results for nine molecules from PMC5540273 (PLoS ONE, 2017).

Some test systems named below: MAP4K3; MAP4K4; MAP4K5; MAPKAPK2; MAPKAPK5; MARK1; MARK2; MARK3; MARK4; MAST1; MELK; MERTK; MET.
Holding throughout (conditions): concentration: 1 μM, replicates: in singlicate; n = 1
The subject of another experiment is T1, MEK1.
T1 construct: gene MAP2K1

The subject of another experiment is T2, MEK2.
T2 construct: gene MAP2K2

In the next experiment the test system is T3, MEK3.
T3 construct: gene MAP2K3

A further experiment concerns T4, MEK4.
T4 construct: gene MAP2K4

Another experiment deals with T5, MEK5.
T5 construct: gene MAP2K5

For the next experiment, the system named is T6, MEK6.
T6 construct: gene MAP2K6

A further experiment concerns T7, MINK.
T7 construct: gene MINK1
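Note: KINOMEscan kinase panel screen.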

As for `c1ccc(-c2n[nH]cc2-c2ccnc3ccccc23)nc1` [GW271431], the “%Inh” value with MAP4K3 was 16%; in the experiment with MAP4K4, 23%; in the experiment on MAP4K5, 3%; in the experiment on MAPKAPK2 it was 9%; with MAPKAPK5 it was 0%; with MARK1, 0%. The “%Inh” value came to 0% in the experiment with MARK2; 0% in the experiment with MARK3; 6% with MARK4; 0% in the experiment on MAST1; 0% with MEK1; 0% in the experiment with MEK2. Also, the “%Inh” value amounted to 0% with MEK3; 32% with MEK4; 30% in the experiment with MEK5; 0% with MEK6; 10% in the experiment with MELK; 34% in the experiment on MERTK. Also, the “%Inh” value in the experiment with MET is 0%; with MINK it was 54%.

With `CC(C)(C)n1cnc2c(N)ncnc21` [SKF-97359], the “%Inh” value in the experiment with MAP4K3, in the experiment on MAP4K4, in the experiment on MAP4K5, with MAPKAPK2, with MAPKAPK5 and in the experiment with MARK1 was 0% in each case. Besides, the “%Inh” value is on record as 1% in the experiment on MARK2; 21% with MARK3; 3% in the experiment with MARK4; 58% with MAST1; 0% with MEK1; 0% in the experiment on MEK2. For the same molecule, the “%Inh” value turned out to be 39% in the experiment with MEK3; 0% in the experiment with MEK4; 8% in the experiment with MEK5; 0% in the experiment on MEK6; 0% in the experiment on MELK; 0% in the experiment with MERTK. For the same molecule, the “%Inh” value with MET and with MINK was 0% in each case.

`CN1c2ccc(NCc3ccc(F)cc3)cc2-c2c(cnn2C)S1(=O)=O`: the “%Inh” value in the experiment on MAP4K3 is 1%; with MAP4K4, 0%; in the experiment on MAP4K5, 12%; in the experiment with MAPKAPK2, 0%; in the experiment on MAPKAPK5 it was 0%; in the experiment on MARK1, 0%. In addition, the “%Inh” value was 0% with MARK2; 0% in the experiment with MARK3; 13% in the experiment on MARK4; 11% in the experiment with MAST1; 7% in the experiment on MEK1; 27% in the experiment with MEK2. Further, the “%Inh” value came out at 13% in the experiment on MEK3; 0% in the experiment with MEK4; 17% with MEK5; 0% in the experiment with MEK6; 0% with MELK; 0% with MERTK. In addition, the results for the “%Inh” value with MET and in the experiment on MINK were 3% and 26%, respectively.

As to `O=C1NC(=O)C(N2CCc3ccccc32)=C1c1cccc(Cl)c1` [SB-408010], the “%Inh” value is 20% with MAP4K3; 0% in the experiment with MAP4K4; 0% in the experiment on MAP4K5; 3% in the experiment with MAPKAPK2; 0% in the experiment with MAPKAPK5; 4% in the experiment with MARK1. Also, the “%Inh” value in the experiment with MARK2, with MARK3, in the experiment on MARK4, in the experiment with MAST1, in the experiment with MEK1 and with MEK2 was 0% in each case. Besides, the “%Inh” value in the experiment on MEK3, in the experiment on MEK4, in the experiment with MEK5, in the experiment with MEK6, with MELK and with MERTK was 0% each time. Moreover, the “%Inh” value in the experiment with MET and with MINK was 0% each time.

As for `COc1ccc(Nc2nccc(N3CCC(NC(=O)Nc4cccc(C(C)=O)c4)C3)n2)cc1` (stereo not drawn) [GSK1379731], the “%Inh” value with MAP4K3 turned out to be 0%; with MAP4K4, 8%; with MAP4K5, 0%; in the experiment with MAPKAPK2, 0%; in the experiment on MAPKAPK5, 0%; in the experiment on MARK1, 0%. Moreover, the “%Inh” value in the experiment with MARK2 was determined as 0%; with MARK3 it was 0%; in the experiment on MARK4 it was 10%; in the experiment with MAST1, 0%; in the experiment on MEK1 it was 0%; in the experiment on MEK2, 0%. In addition, the “%Inh” value in the experiment with MEK3 is recorded as 0%; in the experiment with MEK4 it was 40%; in the experiment on MEK5 it was 36%; with MEK6 it was 0%; in the experiment on MELK, 0%; in the experiment on MERTK, 35%. In addition, the “%Inh” value with MET and with MINK was 0% in each case.

For `COc1cc2c(cc1OCCN1CCN(C)CC1)ncc1c3ccc(C#N)cc3[nH]c21`, the “%Inh” value with MAP4K3 is 12%; in the experiment on MAP4K4, 59%; in the experiment on MAP4K5, 22%; in the experiment with MAPKAPK2, 0%; with MAPKAPK5 it was 0%; in the experiment on MARK1, 7%. Also, the “%Inh” value turned out to be 29% with MARK2; 0% in the experiment on MARK3; 0% in the experiment with MARK4; 97.2% in the experiment on MAST1; 34% in the experiment with MEK1; 80% in the experiment on MEK2. In addition, the “%Inh” value in the experiment on MEK3 is 9%; in the experiment on MEK4, 0%; with MEK5 it was 99.9%; in the experiment with MEK6, 11%; in the experiment with MELK, 51%; with MERTK, 0%. The “%Inh” value in the experiment on MET is 0%; in the experiment on MINK, 93%.

As to `N#Cc1c(N2CCOCC2)sc(-c2ccn[nH]2)c1-c1ccc(Cl)cc1`, the “%Inh” value in the experiment on MAP4K3 is on record as 0%; with MAP4K4 it was 0%; in the experiment with MAP4K5, 0%; in the experiment on MAPKAPK2, 0%; in the experiment on MAPKAPK5, 2%; in the experiment with MARK1, 1%. Also, the “%Inh” value in the experiment with MARK2 was found to be 0%; in the experiment with MARK3, 27%; with MARK4 it was 0%; in the experiment on MAST1 it was 53%; in the experiment on MEK1, 5%; in the experiment on MEK2 it was 9%. Further, the “%Inh” value in the experiment on MEK3 is on record as 12%; in the experiment with MEK4 it was 0%; in the experiment on MEK5, 29%; in the experiment on MEK6 it was 0%; with MELK, 0%; in the experiment with MERTK it was 0%. In addition, the entries for the “%Inh” value in the experiment on MET and in the experiment with MINK were 0% and 12%, respectively.

On to `Nc1nc(-c2ccc3c(N)n[nH]c3c2)cc(N2CCCC2)n1` [GSK2227430], for which the “%Inh” value with MAP4K3, with MAP4K4, in the experiment on MAP4K5, in the experiment on MAPKAPK2, in the experiment with MAPKAPK5 and in the experiment on MARK1 was 0% each time. In addition, the “%Inh” value in the experiment with MARK2 amounted to 0%; in the experiment with MARK3, 0%; in the experiment on MARK4 it was 6%; with MAST1 it was 0%; with MEK1, 0%; in the experiment on MEK2, 64%. Moreover, the “%Inh” value in the experiment on MEK3 worked out at 0%; in the experiment on MEK4, 0%; in the experiment with MEK5, 7%; in the experiment with MEK6 it was 8%; in the experiment on MELK, 0%; in the experiment on MERTK, 8%. Also, the “%Inh” value in the experiment with MET amounted to 0%; in the experiment with MINK, 10%.

In the case of `Cc1ccc(C(=O)NCC(N)=O)cc1-n1c(C)cc(OCc2ccc(F)cc2F)c(Br)c1=O`, the “%Inh” value with MAP4K3 stood at 12%; with MAP4K4, 4%; with MAP4K5, 0%; in the experiment on MAPKAPK2, 17%; with MAPKAPK5 it was 0%; in the experiment on MARK1 it was 24%. For the same molecule, the “%Inh” value came out at 11% in the experiment with MARK2; 10% in the experiment with MARK3; 16% in the experiment on MARK4; 0% in the experiment on MAST1; 0% in the experiment on MEK1; 26% in the experiment on MEK2. Also, the “%Inh” value was 0% with MEK3; 0% in the experiment on MEK4; 2% with MEK5; 13% in the experiment on MEK6; 24% with MELK; 3% in the experiment on MERTK. For the same molecule, the figures for the “%Inh” value with MET and in the experiment with MINK were 15% and 0%, respectively.
